This passage reports growth results from PubChem BioAssay (NCI).

About 83,000 compounds went through this panel and 20% of them were active in at least one assay; those are over-represented in the sample as a whole.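 48-hour exposure, single concentration, 96-well plates; percent growth endpoint where 0 means no net growth. Active: below 10.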 Unmarked numbers belong to inactive results. The source made the active and inactive calls.

Assay in all cases: NCI-60 one-dose screen, 48 h (100 = growth as untreated, 0 = no growth, -100 = all killed)
What all share (conditions): 10 µM unless noted

Assay [1] concerns SK-MEL-2 melanoma.
Assay [2] deals with EKVX NSCLC.
Assay [3] concerns SN12C renal.
Assay [4] relates to UO-31 renal.
Assay [5] has as its system TK-10 renal.
For assay [6], the system named is ACHN renal.
For assay [7], the system named is CAKI-1 renal.
The test system of assay [8] is A498 renal.
For assay [9], the system named is CCRF-CEM leukemia.
Assay [10] concerns MOLT-4 leukemia.
The subject of assay [11] is RPMI-8226 leukemia.
Assay [12] has as its system OVCAR-8 ovarian.
Assay [13] has as its system OVCAR-5 ovarian.
The test system of assay [14] is OVCAR-4 ovarian.
The test system of assay [15] is SK-OV-3 ovarian.
The subject of assay [16] is IGROV1 ovarian.
Assay [17] concerns OVCAR-3 ovarian.
The subject of assay [18] is HS 578T breast.
Assay [19] deals with NCI/ADR-RES ovarian.
For assay [20], the system named is SR leukemia.

Take `COc1ccc(-c2nc3ccc(-c4nc5ccc(N6CCN(c7ccncc7)CC6)cc5[nH]4)cc3[nH]2)cc1OC`: the growth in assay [1] was -17% (active); in assay [2] it was 69.2%; in assay [3], 45.2%; in assay [4] it was 97.5%; in [5], 101%; in [6], 91.9%. Further, the growth is 57.5% in [7]; 61.4% in assay [8]; 21.1% in [9]; 18.1% in [10]; 53.5% in [11]; 34.6% in assay [12]. The growth in assay [13] was 87.2%; in [14], 26.5%; in assay [15] it was 73.6%; in assay [16] it was 65.2%; in assay [17] it was 4.61% (active); in [18], 44.1%. Besides, the growth in [19] was 96.9%.

As to `COc1ccc(-c2nc3ccc(-c4nc5ccc(N6CCN(C)CC6)cc5[nH]4)cc3[nH]2)cc1OC`, the growth in assay [1] is 45%; in assay [2] it was 85.4%; in assay [3], 71.1%; in assay [4], 99.4%; in [5], 84.3%; in [6] it was 100%. The growth in assay [7] was 71.9%; in assay [8], 76.6%; in assay [9], 51.7%; in assay [10], 61.1%; in assay [11] it was 110%; in assay [12], 55.8%. In addition, the growth in assay [13] was 99.1%; in assay [14] it was 68.4%; in [15], 74.2%; in assay [16], 79.6%; in assay [17], 30.4%; in assay [18], 72.2%. In assay [19], the growth is 103%.

`O=C(/C=C/c1cccc([N+](=O)[O-])c1)c1ccc(O)c(CN2CCN(c3cc4c(cc3F)c(=O)c(C(=O)O)cn4C3CC3)CC2)c1`: the growth is 88.3% in [1]; 52.8% in assay [2]; 32.5% in [3]; -29.7% (active) in assay [4]; 34.5% in assay [5]; 8.06% (active) in assay [6]. Also, the growth was 42.3% in assay [7]; 97.2% in assay [8]; 0.194% (active) in [9]; 2.37% (active) in assay [10]; -25.6% (active) in assay [11]; 27.4% in assay [12]. The growth was 12.4% in [13]; 37.4% in assay [14]; 72.9% in assay [15]; 28.8% in [16]; 7.92% (active) in [17]; 51.9% in assay [18]. For the same compound, the growth in [19] was 10.7%.

In the case of `COc1cc(/C=C/C(=O)c2ccc(O)c(CN3CCN(c4cc5c(cc4F)c(=O)c(C(=O)O)cn5C4CC4)CC3)c2)cc(OC)c1OC`, the growth in assay [1] is 66.2%; in assay [2], 49.4%; in assay [3], 38.2%; in assay [4], 47.4%; in assay [5], 107%; in assay [6], 46.1%. Further, the growth in assay [7] was 54.7%; in [8], 93%; in assay [9] it was 9.83% (active); in assay [10], 33.3%; in assay [11], -3.9% (active); in [12], 30.8%. In addition, the growth in assay [13] is 65.5%; in [14], 49.8%; in assay [15], 89.2%; in [16], 55%; in assay [17], 14%; in [18] it was 38.1%.

Regarding `O=C(CCN1C(=O)/C(=C/c2ccc(Cl)cc2)SC1=S)NCCCN1CCOCC1`, the growth in assay [1] was 106%; in assay [2], 90.9%; in assay [3], 98.5%; in [4], 84.9%; in [5], 110%; in assay [6] it was 91.4%. For the same compound, the growth in assay [7] is 94.4%; in assay [8], 106%; in assay [9] it was 103%; in assay [10], 102%; in assay [20], 102%; in assay [11] it was 103%. Further, the growth in [13] is 103%; in assay [14], 102%; in assay [15] it was 88.2%; in [16], 110%; in assay [17], 105%; in assay [18], 90.9%. Moreover, the growth in [19] is 98.9%.

Regarding `O=S(=O)(Nc1ccc(Cl)c(F)c1)c1ccc(-c2cnc(C3CC3)o2)cc1`, the growth in assay [1] was 31.9%; in assay [2] it was 34.4%; in assay [3] it was 47.6%; in assay [4] it was 48.6%; in assay [5], 45.5%; in assay [6], 47.5%. Further, the growth in assay [7] is 32.1%; in assay [8], -16.1% (active); in [9], 19.9%; in [10], 28.6%; in assay [11], 21.2%; in assay [12] it was 24.5%. For the same compound, the growth was 35.8% in assay [13]; 49.1% in [14]; 36.3% in [15]; 27.4% in assay [16]; -6.7% (active) in assay [17]; 16.1% in assay [18]. The growth in assay [19] is -20.8% (active).

`Cn1c(=O)c2c(nc3n(-c4ccc(Cl)cc4Cl)c(Sc4nc(-c5ccccc5)c(C#N)c(=O)[nH]4)cn23)n(C)c1=O`: the growth is 99% in [1]; 59.5% in assay [2]; 33% in [3]; -1.67% (active) in assay [4]; 5.58% (active) in [5]; 14.2% in assay [6]. The growth in assay [7] was 59.4%; in assay [8], 33.5%; in [9], 47.7%; in assay [10], 75.8%; in assay [11], 59.3%; in [12], 34.2%. Besides, the growth in assay [13] is 29.3%; in assay [14], -33.1% (active); in [15], 39.7%; in assay [16] it was 55.6%; in [17] it was -15.5% (active); in assay [18], 11.5%. Further, the growth in [19] was 43.9%.

As for `O=C1CC(=NCC(=O)n2c(-c3ccccc3)nc3ccccc32)NN1`, the growth in assay [1] was 98.7%; in assay [2] it was 77.5%; in [3] it was 99%; in assay [4] it was 69.3%; in assay [5], 155%; in assay [6] it was 93.3%. Also, the growth was 75.9% in [7]; 56.1% in assay [8]; 107% in assay [9]; 103% in assay [10]; 104% in assay [11]; 102% in assay [12]. Further, the growth in [13] is 99.9%; in assay [14] it was 97.5%; in assay [15], 84.8%; in assay [16] it was 77.2%; in [17], 103%; in assay [18], 103%. Further, the growth in [19] was 99.5%.
